Hit rate of the full screen: of about 5,500 compounds, about 2,000 (36%) were called active. Not shown: some 18% with an inconclusive outcome. Rule as the data show it: active = normalized growth mostly below about 0.91 (no sharp cut-off); inconclusive = no clear call, values can overlap the other calls; inactive = mostly above about 0.92. The list shows a part of the results.
Test: chemical genetic growth profiling, strain panel (AID 1159580);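 also: tested at 20 µM; growth read once vehicle control cultures reached saturation at 30 °C; 1 = growth at the plate median or of vehicle wells; lower values mean less growth of the strain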
Details: growth OD
[1] = S. cerevisiae deletion strains, locus YAR019C, strain CDC15, stronger effect = lower value
[2] = S. cerevisiae deletion strains, locus YBL105C, strain PKC1, stronger effect = lower value
[3] = S. cerevisiae deletion strains, locus YBR135W, strain CKS1, stronger effect = lower value
[4] = S. cerevisiae deletion strains, locus YBR136W, strain MEC1, stronger effect = lower value
[5] = S. cerevisiae deletion strains, locus YBR160W, strain CDC28, stronger effect = lower value
[6] = S. cerevisiae deletion strains, locus YDL017W, strain CDC7, stronger effect = lower value
[7] = S. cerevisiae deletion strains, locus YDL028C, strain MPS1, stronger effect = lower value
[8] = S. cerevisiae deletion strains, locus YDL101C, strain DUN1, stronger effect = lower value
[9] = S. cerevisiae deletion strains, locus YDL108W, strain KIN28, stronger effect = lower value
[10] = S. cerevisiae deletion strains, locus YDL132W, strain cdc53, stronger effect = lower value
[11] = S. cerevisiae deletion strains, locus YDL214C, strain PRR2, stronger effect = lower value
[12] = S. cerevisiae deletion strains, locus YDR052C, strain DBF4, stronger effect = lower value
[13] = S. cerevisiae deletion strains, locus YDR054C, strain cdc34, stronger effect = lower value
[14] = S. cerevisiae deletion strains, locus YDR226W, strain ADK1, stronger effect = lower value
[15] = S. cerevisiae deletion strains, locus YDR477W, strain SNF1, stronger effect = lower value
[16] = S. cerevisiae deletion strains, locus YER123W, strain YCK3, stronger effect = lower value
[17] = S. cerevisiae deletion strains, locus YER133W, strain GLC7, stronger effect = lower value
[18] = S. cerevisiae deletion strains, locus YFL009W, strain cdc4, stronger effect = lower value
[19] = S. cerevisiae deletion strains, locus YFL029C, strain CAK1, stronger effect = lower value
[20] = S. cerevisiae deletion strains, locus YFR003C, strain YPI1, stronger effect = lower value
[21] = S. cerevisiae deletion strains, locus YFR019W, strain FAB1, stronger effect = lower value
[22] = S. cerevisiae deletion strains, locus YFR028C, strain CDC14, stronger effect = lower value
[23] = S. cerevisiae deletion strains, locus YGR040W, strain KSS1, stronger effect = lower value
[24] = S. cerevisiae deletion strains, locus YGR052W, strain FMP48, stronger effect = lower value
[25] = S. cerevisiae deletion strains, locus YGR092W, strain DBF2, stronger effect = lower value
[26] = S. cerevisiae deletion strains, locus YHR030C, strain SLT2, stronger effect = lower value
[27] = S. cerevisiae deletion strains, locus YHR079C, strain IRE1, stronger effect = lower value
[28] = S. cerevisiae deletion strains, locus YHR082C, strain KSP1, stronger effect = lower value
[29] = S. cerevisiae deletion strains, locus YHR205W, strain SCH9, stronger effect = lower value
[30] = S. cerevisiae deletion strains, locus YIL147C, strain SLN1, stronger effect = lower value
[31] = S. cerevisiae deletion strains, locus YJL095W, strain BCK1, stronger effect = lower value
[32] = S. cerevisiae deletion strains, locus YJL128C, strain PBS2, stronger effect = lower value
[33] = S. cerevisiae deletion strains, locus YJL157C, strain FAR1, stronger effect = lower value
[34] = S. cerevisiae deletion strains, locus YJR016C, strain ILV3, stronger effect = lower value
[35] = S. cerevisiae deletion strains, locus YJR066W, strain TOR1 (second series), stronger effect = lower value
[36] = S. cerevisiae deletion strains, locus YJR066W, strain TOR1, stronger effect = lower value
[37] = S. cerevisiae deletion strains, locus YKL048C, strain ELM1, stronger effect = lower value
[38] = S. cerevisiae deletion strains, locus YKL067W, strain YNK1, stronger effect = lower value
[39] = S. cerevisiae deletion strains, locus YKL101W, strain HSL1, stronger effect = lower value
[40] = S. cerevisiae deletion strains, locus YKL193C, strain SDS22, stronger effect = lower value
[41] = S. cerevisiae deletion strains, locus YKL203C, strain TOR2, stronger effect = lower value
[42] = S. cerevisiae deletion strains, locus YLR113W, strain HOG1, stronger effect = lower value
[43] = S. cerevisiae deletion strains, locus YLR133W, strain CKI1, stronger effect = lower value
[44] = S. cerevisiae deletion strains, locus YLR403W, strain SFP1, stronger effect = lower value
[45] = S. cerevisiae deletion strains, locus YML070W, strain DAK1, stronger effect = lower value
[46] = S. cerevisiae deletion strains, locus YMR001C, strain CDC5, stronger effect = lower value
[47] = S. cerevisiae deletion strains, locus YMR205C, strain PFK2 (second series), stronger effect = lower value
[48] = S. cerevisiae deletion strains, locus YMR277W, strain FCP1, stronger effect = lower value
[49] = S. cerevisiae deletion strains, locus YNL006W, strain LST8, stronger effect = lower value
[50] = S. cerevisiae deletion strains, locus YNL020C, strain ARK1, stronger effect = lower value
[51] = S. cerevisiae deletion strains, locus YNL161W, strain CBK1, stronger effect = lower value
[52] = S. cerevisiae deletion strains, locus YNL183C, strain NPR1, stronger effect = lower value
[53] = S. cerevisiae deletion strains, locus YNL207W, strain RIO2, stronger effect = lower value
[54] = S. cerevisiae deletion strains, locus YNL222W, strain SSU72, stronger effect = lower value
[55] = S. cerevisiae deletion strains, locus YNL307C, strain MCK1 (second series), stronger effect = lower value
[56] = S. cerevisiae deletion strains, locus YOL078W, strain AVO1, stronger effect = lower value
[57] = S. cerevisiae deletion strains, locus YOL136C, strain PFK27, stronger effect = lower value
[58] = S. cerevisiae deletion strains, locus YOR061W, strain CKA2, stronger effect = lower value
[59] = S. cerevisiae deletion strains, locus YOR119C, strain RIO1, stronger effect = lower value
[60] = S. cerevisiae deletion strains, locus YOR231W, strain MKK1, stronger effect = lower value
[61] = S. cerevisiae deletion strains, locus YOR329C, strain SCD5, stronger effect = lower value
[62] = S. cerevisiae deletion strains, locus YPL031C, strain PHO85, stronger effect = lower value
[63] = S. cerevisiae deletion strains, locus YPL153C, strain RAD53, stronger effect = lower value
[64] = S. cerevisiae deletion strains, locus YPL204W, strain HRR25, stronger effect = lower value
[65] = S. cerevisiae deletion strains, locus YPL209C, strain IPL1, stronger effect = lower value
[66] = S. cerevisiae deletion strains, locus YPL256C, strain CLN2, stronger effect = lower value
[67] = S. cerevisiae deletion strains, locus YPR025C, strain CCL1, stronger effect = lower value
[68] = S. cerevisiae deletion strains, locus YPR106W, strain ISR1, stronger effect = lower value
[69] = S. cerevisiae deletion strains, locus YPR111W, strain DBF20, stronger effect = lower value
[70] = S. cerevisiae deletion strains, strain NNK1, stronger effect = lower value
[71] = S. cerevisiae deletion strains, strain TSCII, stronger effect = lower value

Measured: normalized growth

Cc1cccc(NC(=S)N/N=C\c2ccc(F)cc2)c1
active: [26] 0.821 | [35] 0.601 | [42] 0.847 | [66] 0.843
inactive: [1] 0.96 | [2] 0.966 | [3] 0.966 | [4] 0.965 | [5] 0.958 | [6] 0.958 | [7] 0.958 | [8] 0.967 | [9] 0.962 | [10] 0.934 | [11] 0.867 | [12] 0.956 | [13] 0.938 | [14] 0.952 | [15] 0.835 | [16] 0.806 | [17] 0.847 | [18] 0.953 | [19] 0.954 | [20] 0.972 | [21] 0.919 | [22] 0.954 | [23] 0.824 | [24] 0.871 | [25] 0.691 | [27] 0.762 | [28] 0.825 | [29] 0.874 | [30] 0.963 | [31] 0.834 | [32] 0.98 | [33] 0.876 | [34] 0.961 | [36] 0.773 | [37] 0.919 | [38] 0.9 | [39] 0.884 | [40] 0.961 | [41] 0.844 | [43] 0.847 | [44] 0.789 | [45] 0.88 | [46] 0.965 | [47] 0.879 | [48] 0.958 | [49] 0.967 | [50] 0.853 | [51] 0.969 | [52] 0.749 | [53] 0.946 | [54] 0.965 | [55] 0.788 | [56] 0.953 | [57] 0.844 | [58] 0.839 | [59] 0.915 | [60] 0.843 | [61] 0.959 | [62] 0.794 | [63] 0.773 | [64] 0.795 | [65] 0.964 | [67] 0.961 | [68] 0.968 | [69] 0.965 | [70] 0.967 | [71] 0.961

CCCOc1ccccc1/C=N\NC(=S)Nc1cccc(F)c1
inactive: S. cerevisiae deletion strains, locus YAL013W, strain DEP1, stronger effect = lower value 0.999 | S. cerevisiae deletion strains, locus YBR229C, strain ROT2, stronger effect = lower value 1.02 | S. cerevisiae deletion strains, locus YCL061C, strain MRC1, stronger effect = lower value 1.01 | [8] 1.04 | S. cerevisiae deletion strains, locus YDR150W, strain NUM1, stronger effect = lower value 1 | S. cerevisiae deletion strains, locus YEL061C, strain CIN8, stronger effect = lower value 1 | S. cerevisiae deletion strains, locus YGR078C, strain PAC10, stronger effect = lower value 1 | S. cerevisiae deletion strains, locus YGR229C, strain SMI1, stronger effect = lower value 1.01 | [26] 0.921 | S. cerevisiae deletion strains, locus YHR087W, strain rtc3, stronger effect = lower value 1.03 | S. cerevisiae deletion strains, locus YJL187C, strain SWE1, stronger effect = lower value 1 | S. cerevisiae deletion strains, locus YJR043C, strain POL32, stronger effect = lower value 1.01 | S. cerevisiae deletion strains, locus YJR075W, strain HOC1, stronger effect = lower value 1.08 | S. cerevisiae deletion strains, locus YLR039C, strain RIC1, stronger effect = lower value 1.02 | S. cerevisiae deletion strains, locus YLR058C, strain SHM2 (second series), stronger effect = lower value 1 | S. cerevisiae deletion strains, locus YLR085C, strain ARP6, stronger effect = lower value 0.882 | S. cerevisiae deletion strains, locus YLR262C, strain YPT6, stronger effect = lower value 1.02 | S. cerevisiae deletion strains, locus YML094W, strain GIM5, stronger effect = lower value 1.01 | S. cerevisiae deletion strains, locus YMR219W, strain ESC1, stronger effect = lower value 1.01 | S. cerevisiae deletion strains, locus YMR263W, strain SAP30, stronger effect = lower value 0.966 | S. cerevisiae deletion strains, locus YMR307W, strain GAS1, stronger effect = lower value 0.93 | S. cerevisiae deletion strains, locus YNL153C, strain GIM3, stronger effect = lower value 1 | S. cerevisiae deletion strains, locus YNL298W, strain CLA4 (second series), stronger effect = lower value 0.983 | S. cerevisiae deletion strains, locus YNL322C, strain KRE1, stronger effect = lower value 1.03 | S. cerevisiae deletion strains, locus YNR030W, strain Alg12, stronger effect = lower value 0.988 | S. cerevisiae deletion strains, locus YPL055C, strain LGE1, stronger effect = lower value 0.945 | S. cerevisiae deletion strains, locus YPL241C, strain CIN2, stronger effect = lower value 0.996 | S. cerevisiae deletion strains, locus YPR135W, strain CTF4, stronger effect = lower value 0.987 | S. cerevisiae strains, strain wild type, stronger effect = lower value 1

O=C(/C=C/c1ccc2c(c1)OCO2)Nc1ccc(Br)cc1
active: [42] 0.754
inactive: [1] 0.962 | [2] 0.962 | [3] 0.972 | [4] 0.961 | [5] 0.967 | [6] 0.964 | [7] 0.962 | [8] 0.955 | [9] 0.961 | [10] 0.96 | [11] 0.922 | [12] 0.953 | [13] 0.958 | [14] 0.968 | [15] 0.962 | [16] 0.9 | [17] 0.976 | [18] 0.954 | [19] 0.962 | [20] 0.957 | [21] 0.987 | [22] 0.955 | [23] 0.95 | [24] 0.909 | [25] 0.767 | [26] 0.86 | [27] 0.872 | [28] 0.965 | [29] 0.791 | [30] 0.962 | [31] 0.77 | [32] 0.918 | [33] 0.974 | [34] 0.958 | [35] 0.972 | [36] 0.912 | [37] 0.931 | [38] 0.932 | [39] 0.933 | [40] 0.954 | [41] 1.03 | [43] 0.96 | [44] 0.927 | [45] 0.9 | [46] 0.957 | [47] 0.938 | [48] 0.959 | [49] 0.974 | [50] 0.955 | [51] 0.971 | [52] 0.889 | [53] 0.953 | [54] 0.966 | [55] 0.854 | [56] 0.945 | [57] 0.889 | [58] 0.973 | [59] 1.02 | [60] 0.847 | [61] 0.963 | [62] 0.962 | [63] 0.97 | [64] 0.95 | [65] 0.963 | [66] 0.954 | [67] 0.958 | [68] 0.946 | [69] 0.925 | [70] 0.939 | [71] 0.968
